Laboratory results reported in PubChem BioAssay (NCI).
About 83,000 compounds went through this panel and 20% of them were active in at least one assay; those are over-represented in the sample as a whole.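 A percent growth of 40 corresponds to 60% growth inhibition; 0 means no net growth; -100 means all cells died. Active threshold: below 10.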 Activity calls are given as the source filed them.

test system: MDA-MB-468 breast; assay: NCI-60 one-dose screen, 48 h (100 = growth as untreated, 0 = no growth, -100 = all killed); conditions: 10 µM unless noted

Compound	growth
COc1cc2ncnc(NC3CCC(O)CC3)c2cc1OC (configuration not stated)	96.7% (inactive)
CC(=O)C1Cc2ccccc2C1=O (configuration not stated)	105% (inactive)
COc1cccc(-c2cnco2)c1OCc1c(C)c(COc2c(OC)cccc2-c2cnco2)c(C)c(COc2c(OC)cccc2-c2cnco2)c1C	59% (inactive)
COc1ccc(C/C(C)=C(/c2ccc(OCCCN(C)C)cc2)c2ccc(OC(C)=O)cc2)cc1	63.8% (inactive)
C=C1CC[C@@H]2[C@](C)(COC(C)=O)[C@H](OC(C)=O)CC[C@@]2(C)[C@@H]1CC(Sc1ccccc1)C1=CCOC1=O (some centres not stated)	-61.1% (active)
COc1ccc(CCN2CC=Cn3c2nc2ccccc2c3=O)cc1	-0.686% (active)
CCCCCCCCn1ccc2cc(NC(=O)Cn3cc(CN4CCN(CC)CC4)nn3)ccc21	62.1% (inactive)
Cn1c2ccc(Br)cc2c2c3c(c4c5ccccc5[nH]c4c21)C(=O)N(O)C3=O	-52.5% (active)
CCCCCCCCCCCCCCCC(N)c1ccccc1 (configuration not stated)	-82.2% (active)
Cn1cc(-c2cc(N)n3nc(-c4cn(C)c5ccc(Br)cc45)cc3n2)c2cc(Br)ccc21	97.9% (inactive)
Nc1nc2c(c3ncccc13)C(c1ccc(Cl)c(Cl)c1)Cc1ncccc1-2 (configuration not stated)	-6.48% (active)
Clc1ccc2c(NCCCn3ccnc3)c3oc4ccc(Cl)cc4c3nc2c1	31.3% (inactive)
COc1cc2nc(-c3ccc(C(F)(F)F)cc3)cc(OCCN3CCCC3)c2cc1OC	89.4% (inactive)
FC(F)(F)c1cc(CNc2ncc(Br)c(Cl)n2)cc(C(F)(F)F)c1	93.2% (inactive)
COc1ccc(/C=C2\COc3ccc(-c4ccccc4)cc3C2=O)c(OC)c1	57% (inactive)
CC1=NC(c2ccc(Cl)cc2)C2=C(N1)/C(=C/c1ccc(Cl)cc1)CCC2 (configuration not stated)	75.8% (inactive)
Nc1nc(-c2cccc([N+](=O)[O-])c2)c(N=Nc2ccccc2[N+](=O)[O-])s1	74.8% (inactive)
CNS(=O)(=O)c1ccc(Cl)c(Cl)c1	101% (inactive)
O=c1c2cc(F)ccc2sc2c(N3CCCCC3)nc3ccccc3c12	95.6% (inactive)

Compound	growth
COc1ccc2[nH]c(O)c(C(=Nc3ccc(N(C)C(=O)CN4CCN(C)CC4)cc3)c3ccccc3)c2c1	58.1% (inactive)
O=[N+]([O-])CC(c1ccccc1F)c1c[nH]c2ccccc12 (configuration not stated)	44% (inactive)
Cc1ccc(-c2nc([P+](c3ccccc3)(c3ccccc3)c3ccccc3)c(S(=O)(=O)c3ccc(C)cc3)o2)cc1	-21.5% (active)
O=C(Nc1c2ccccc2nc2ccccc12)c1ccccc1CN1C(=O)c2ccccc2C1=O	0.8% (active)
O=S1(=O)OC(c2cc(Cl)c(O)c(Br)c2)(c2cc(Cl)c(O)c(Br)c2)c2ccccc21	118% (inactive)
COC(=O)c1ccc(C(=Nc2ccc(N(C)C(=O)CN3CCN(C)CC3)cc2)c2c(O)[nH]c3ccc(C(=O)OC)cc23)cc1	62.5% (inactive)
COc1ccc2c(c1)c(/C(O)=C1\COC(=O)C1=O)cn2Cc1ccc(F)cc1	100% (inactive)
CN1CC[C@@H]2[C@@]3(C)CC[C@H](O)C(C)(C)[C@@H]3CC[C@@]2(C)[C@]2(C)CC[C@@]3(CO)CCC(C)(C)C[C@@H]3C12 (some centres not stated)	62% (inactive)
O=c1[nH]ccc2nc(N3CCC(O)CC3)nc(Nc3cccc(C(F)(F)F)c3)c12	14.5% (inactive)
O=C1CN(c2ccccc2)C(=O)C1C(=O)Nc1ccc(Cl)c(Cl)c1 (configuration not stated)	19.2% [100 µM] (inactive)
O=c1[nH]c(=S)c2c(n1CCCO)CCC2	106% (inactive)
CCCOc1ccc(/C=N/Nc2cc(C)nc3ccc(Cl)cc23)cc1	8.78% (active)
CCN(CC)CC#CCOC(=O)[C@]1(C)CCC[C@@]2(C)[C@H]1CC(C=O)=C1C=C(C(C)C)CC[C@@H]12	41.5% (inactive)
Cc1cc(C)c(C#N)c(Sc2nc(C)c([N+](=O)[O-])c(C)c2C#N)n1	46% (inactive)
CN(C)CCOC(=O)Nc1nc2ccc(Sc3ccccc3)cc2[nH]1	2.02% (active)
COC(=O)c1cc(N=C2NC(=O)/C(=C/C=C/c3ccccc3)S2)ccc1O	17.5% (inactive)
COc1ccc(C2CC(c3cccc(OCCCCOc4cccc(C5=NOC(c6ccc(OC)cc6)C5)c4)c3)=NO2)cc1 (configuration not stated)	112% (inactive)
NC(=O)c1cccc(-n2ccc3cc(NC(=O)Nc4ccc(N5CCOCC5)c(C(F)(F)F)c4)ccc32)n1	0.818% (active)
